These compounds were tested against Neuropilin-1 (Homo sapiens) (UniProt O14786) (assay: NRP-1 b1b2 CendR peptide binding inhibitors, dose response, biochemical, FP and AlphaScreen panel (AID 651650)). Conditions: NRP-1 b1b2 / RPARPAR peptide binding, FP or AlphaScreen; run 1, at 100 µM (top of the series).
Sequence of Neuropilin-1 (Homo sapiens) (O14786 whole entry, looked up): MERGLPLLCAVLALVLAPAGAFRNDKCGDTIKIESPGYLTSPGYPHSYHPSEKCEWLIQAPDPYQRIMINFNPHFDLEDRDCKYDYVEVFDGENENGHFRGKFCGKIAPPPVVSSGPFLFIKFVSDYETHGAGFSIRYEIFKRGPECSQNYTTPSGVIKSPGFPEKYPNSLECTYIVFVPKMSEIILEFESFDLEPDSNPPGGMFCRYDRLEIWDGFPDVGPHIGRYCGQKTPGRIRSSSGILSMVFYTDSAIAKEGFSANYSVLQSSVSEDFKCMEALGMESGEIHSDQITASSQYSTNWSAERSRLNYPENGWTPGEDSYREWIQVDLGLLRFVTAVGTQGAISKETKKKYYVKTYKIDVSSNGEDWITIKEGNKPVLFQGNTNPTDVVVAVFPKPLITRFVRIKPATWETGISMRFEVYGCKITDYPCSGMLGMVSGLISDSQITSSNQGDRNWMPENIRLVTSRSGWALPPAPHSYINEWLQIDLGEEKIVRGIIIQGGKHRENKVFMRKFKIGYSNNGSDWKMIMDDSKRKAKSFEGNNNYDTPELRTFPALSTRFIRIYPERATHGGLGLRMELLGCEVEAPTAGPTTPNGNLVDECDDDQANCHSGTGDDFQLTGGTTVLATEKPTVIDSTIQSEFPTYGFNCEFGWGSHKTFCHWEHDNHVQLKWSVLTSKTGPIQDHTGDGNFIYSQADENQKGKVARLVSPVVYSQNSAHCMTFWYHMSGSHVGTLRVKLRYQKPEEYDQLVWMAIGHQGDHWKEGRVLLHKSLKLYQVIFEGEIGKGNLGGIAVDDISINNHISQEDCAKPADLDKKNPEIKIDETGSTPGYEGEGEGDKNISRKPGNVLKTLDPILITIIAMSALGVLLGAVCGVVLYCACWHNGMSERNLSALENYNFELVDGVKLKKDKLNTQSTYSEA
With `O=S(=O)(c1cc(Cl)cc(Cl)c1)N1Cc2cc(-c3ccccc3)ccc2-n2nncc2C1` the inhibition was 13.6%.
With `Cc1ccc(Cn2nnnc2CN2CCC(n3nnc4ccccc43)CC2)cc1` the inhibition was 15.9%.
`CN1C[C@H](CO)C=C2c3cccc4[nH]cc(c34)C[C@H]21` was tested, and the inhibition was 51.6%.
For `COC(=O)C1=C(c2cccc(C#N)c2)C[C@@H]2CC[C@H]1N2C(=O)NCCO`, the inhibition was 39.7%.
For `CC(=O)OC1CC[C@]2(C#N)[C@H]3CC[C@]4(C)[C@H](C5C=CC(=O)O5)CCC4(O)C3CCC2(O)C1` (some centres undefined), the inhibition was 58.3%.
`CC1(C)CN=C(Nc2ccc(F)c(Cl)c2)S1` was tested, and the inhibition was 82.2%.
For `CCC1C2Cc3ccc(O)cc3C1(CC)CCN2C` (centres undefined), the inhibition was 3.24%.
With `Cc1ccc(C(=O)C2CN3CCC2CC3)cc1` (centres undefined) the inhibition was 26.3%.
For `C=CCN1C(=O)C2(C(C(=O)OCC)=C(N)Oc3ccccc32)c2c1c1ccccc1oc2=O` (centres undefined), the inhibition was 4.11%.
With `COC(=O)C1=C(c2ccc(F)cc2OCc2ccccc2)C[C@@H]2CC[C@H]1N2C(=O)NCCNC(C)=O` the inhibition was 95.9%.
Work on `Cc1c(NP(=O)(C(C)(C)C)C(C)(C)C)c(=O)n(-c2ccccc2)n1C` yielded an inhibition of 31.8%.
Compound `Cc1ccc(C2(O)CCN3CCCCC32)cc1` (centres undefined) has an inhibition of -5.87%.
`CCC(=NCCc1ccccc1)c1c(O)n(C2CCCCC2)c(=O)[nH]c1=O` gave an inhibition of 42.9%.
`O=C1C=CC(=O)C2C1C1(Cl)C(Cl)=C(Cl)C2(Cl)C1(Cl)Cl` (centres undefined) gave an inhibition of 44.9%.

Source: PubChem BioAssay AID651650 (Sanford-Burnham Center for Chemical Genomics, 2012)
